Pf Dd2 growth: blocks in vitro growth of P. falciparum Dd2. P. falciparum Dd2 growth, SYBR Green, 72 h. Potency, µM (highest dose often 28.9 µM), actives largely listed as inhibitors. 4.3% of 120,000 active. AID 1347417; active = well fitted inhibition curve with a large enough effect; also: nearly all actives have a fitted effect of over 65% in size
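Infected erythrocytes (Dd2, 0.3% parasitemia, 2.5% hematocrit final) are added to compound in RPMI-1640/Albumax II medium, grown 72 h at 37C in low oxygen, then lysed with saponin/Triton-X containing SYBR Green and read by fluorescence.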
Large screens that a line does not name were inactive. Many of the other results were omitted from the sample, so hits are more common in it than they were.

O=C(c1ccc2c(c1)OCCO2)N(Cc1cccnc1)c1nc2ccc(Cl)cc2s1	none
OC[C@H]1CCN(c2ccnc3c(C(F)(F)F)cccc23)C[C@H]1O	none
COc1ccc(CNC(=O)C(=O)NCC(c2ccco2)S(=O)(=O)c2ccc(C)cc2)cc1 (centres undefined)	none
CN(Cc1cccn1C)Cc1cccn1C	none
COc1ccc(OCc2nc3ccccc3n2Cc2ccc(C(C)(C)C)cc2)cc1	Pf Dd2 growth 11µM
COc1ccc(C2Cn3nnc(-c4nc(-c5ccccc5OC)no4)c3CO2)cc1 (centres undefined)	none
CCOc1ccccc1CN1CCCCCCNC(=O)CC1c1ccccc1 (centres undefined)	Pf Dd2 growth 11µM
C[S+](=O)([O-])N1CCC2(CC(=O)Nc3ccccc3N2)C1 (centres undefined)	none
NC(=O)C1CCN(C(=O)c2ccc3c(c2)N(Cc2cccc(Cl)c2)C(=O)c2ccccc2S3=O)CC1 (centres undefined)	none
CCC(=O)N1Cc2ccccc2CC2(CCCN(Cc3ccncc3)C2)C1 (centres undefined)	none
O=C(N[C@H]1CCOC[C@H]1C1CCOCC1)c1ccc2c(c1)ncn2CCO	none
O=C(c1ccccc1)N1CCn2c(nnc2[C@@H]2C[C@@H](O)CN2Cc2ccccc2)C1	none
Cc1nc(NCc2csc(-c3cnccn3)n2)cc(C2CC(O)C2)n1 (centres undefined)	none
O=C(CN1C(=O)COc2ccc(C(=O)COc3ccc(F)cc3)cc21)Nc1ccccc1	none
CO[C@H]1C(=O)N(C(C)C)[C@H]1C1CCN(C(=O)Nc2ccccc2F)CC1	none
CC(C)c1noc(-c2cn(C3CCN(C(=O)c4ccc(C(C)(C)C)cc4)C3)nn2)n1 (centres undefined)	none
CCC1(O)CCC12CCN(C(=O)c1ccsc1)CC2 (centres undefined)	none
CC(C)CCNC(=O)C1CCC(CNS(=O)(=O)c2cccc3nsnc23)CC1 (centres undefined)	Pf Dd2 growth 3.2µM
Cc1c(C)n(Cc2ccc(F)cc2)c2ccc(C(=O)N3CCN(c4ccc(Cl)cc4)CC3)cc12	none
Cc1nnc([C@H]2CCN(Cc3cc4ccccc4o3)C2)o1	none
Cc1ccc([C@H]2CN(C(=O)CCc3c(C)nc4ncnn4c3C)C[C@@H]2N)o1	none
CCc1ccc(C2CC(=O)Nc3c2c(C)nn3-c2nc(C)cc(C)n2)cc1 (centres undefined)	Pf Dd2 growth 11.2µM
COc1ccccc1C(=O)N1CCC2(CC(C(C)C)=NO2)C1 (centres undefined)	none
Cc1cc(Nc2cccc(C(F)(F)F)c2)nc2ccc(NC(=O)c3cccnc3)cc12	Pf Dd2 growth 3.5µM
Cc1noc([C@H]2CCN(Cc3cc(F)cc(F)c3)C[C@H]2NC(=O)C2CC2)n1	none
Cc1cc2cc(C(=O)N(C)Cc3ccc4nsnc4c3)ccc2o1	none
COc1ccc2[nH]cc(CCNC(=O)Nc3ccccc3)c2c1	none
COc1ccc(Cn2cc(C(=O)c3ccc(C)c(C)c3)c(=O)c3ccccc32)cc1	Pf Dd2 growth 11.2µM
Cc1cccc(C(=O)N2CC(Oc3ccc(-c4nc(-c5ccccc5)no4)cc3)C2)c1	none
CC(=O)NC1(C)CCN(Cc2cnc(-c3cccc(C(F)(F)F)c3)s2)CC1	none
Cc1ccc(NC(=O)N2CC(C(=O)N(C)C)C3(CCOCC3)C2)cc1 (centres undefined)	none
COC(=O)[C@H]1CCCN1C(=O)[C@@H]1[C@@H](NC(=O)Nc2ccc(F)cc2F)CCN1C(=O)c1cccn1C	none
O=S(=O)(Nc1ncc(CN2CC[C@H]3CNC[C@H]32)cn1)c1ccccc1	none
CCOCC(=O)N1CCC2(CC1)NCCc1c2[nH]c2ccc(OC)cc12	none
O=C(O)COc1ccc(-c2nccc3c2C(=O)N(Cc2cccc(C(F)(F)F)c2)CC(COc2cccnc2)O3)cc1 (centres undefined)	none
Cc1cccc(C(=O)N2CCC(C(=O)N3CCCCCCNC(=O)CC3)CC2)c1	none
Cc1nc(N2CCC(NC(=O)c3ccccc3F)CC2)cc(C(F)(F)F)n1	none
CCOC(=O)C1CCN(CCC(=O)Nc2ccc(OC)cc2)CC1	none
Cc1ccc(Cl)cc1N1CCN(C(=O)CCSCc2ccccc2F)CC1	none
COC[C@@H]1CN(Cc2ccncc2F)C[C@H]1C(=O)NC1CC1	none
CCC1Oc2ccc(NC(=O)c3ccccc3F)cc2CN(Cc2ccccc2F)C1=O (centres undefined)	Pf Dd2 growth 5.62µM
CCCNC(=O)CN1C(=O)COc2ccc(S(=O)(=O)N3CCC(C)CC3)cc21	none
O=C(NCCc1ccccc1)c1cnn(-c2ccc(F)cc2)c1-n1cccc1	none
COC(=O)c1c(C)sc(-c2c(-c3ccc4c(c3)OCCO4)[nH]c3c2c(=O)n(C)c(=O)n3C)c1O	none
CC(=O)N1CC2(CCCN2Cc2cccnc2)Cc2ccccc21 (centres undefined)	none
CCCCN1CCN(C(=O)c2cnc(-c3ccccc3)nc2-c2ccncc2)CC1	none
COc1cc(C(=O)Nc2sc3c(c2C(N)=O)CCC(C)C3)cc(OC)c1OC (centres undefined)	none
CC(=O)NCC(=O)N1Cc2ccccc2CC2(CCCN2C)C1 (centres undefined)	none
Cc1cc(F)ccc1OC1CN(CC2CC2)C1	none
O=C(CN1C(=O)CNC1=O)NCc1cccnc1Oc1ccccc1F	none
O=C(Cc1ccsc1)N1CC(Oc2ccccc2-c2nc(-c3ccccc3)no2)C1	Pf Dd2 growth 13µM
Cc1ccc(S(=O)(=O)c2cn(Cc3ccccc3)c3cc(N4CCOCC4)c(F)cc3c2=O)cc1	Pf Dd2 growth 7.94µM
CCOc1ccc(NC(=O)N2CCC(c3ccc(C)cc3)C2)cc1 (centres undefined)	none
CSc1ccc(C(C(=O)O)N2CCN(Cc3csc(C)n3)CC2)cc1 (centres undefined)	none
CC(C)C(=O)N1Cc2ccccc2CC2(CCCN(CC3CCCCC3)C2)C1 (centres undefined)	Pf Dd2 growth 0.251µM
O=C(NCC1CCCCC1)c1ccc2c(c1)N(S(=O)(=O)c1ccccc1)CC2	Pf Dd2 growth 4.5µM
CCN1C(=O)CCN(Cc2ccc(C)c(C)c2)CC12CCOCC2	none
CNC(=O)[C@@H]1C[C@@H](n2cc(CC(C)C)nn2)CN1	none
COCCN1CCC(N2CCN(S(=O)(=O)c3cc(F)ccc3C)CC2)C1=O (centres undefined)	none
COc1ccc(-c2ccc3ncn(Cc4ccccn4)c(=O)c3n2)cc1F	none
O=C(NCc1ccccc1Cl)c1csc(N2CCN(c3ccc(F)cc3)CC2)n1	none
CC(=O)N1CC2(CCCN2CC2CC2)Cc2ccccc21 (centres undefined)	Pf Dd2 growth 10µM
CC(C)C[C@@H]1N[C@H](C(=O)NC2CCC2)Cc2cn(Cc3nccn3C)c3cccc1c23	Pf Dd2 growth 10µM
CN1CCC2(CC1)CN(C(=O)c1cncc(Br)c1)Cc1ccccc1O2	none
CN(Cc1cccnc1)c1nc2c(c(=O)[nH]1)CCN(Cc1ccc(F)cc1)CC2	none
COC(=O)c1ccc2nc(C[C@@H]3C[C@@H](C(C)C)[C@H](CNC(=O)CCC(=O)O)C=C3C)[nH]c2c1	none
CCc1ccc(NC(=O)c2ccc(F)c(S(=O)(=O)N3CCc4ccccc4C3)c2)cc1	none
CCc1noc(-c2cn(C3CCN(C(=O)c4ccc(OC)cc4C)C3)nn2)n1 (centres undefined)	none
COc1ccc(OC)c(NC(=O)c2ccc3c(SCC(=O)O)c4c(nc3c2)CCCC4)c1	Pf Dd2 growth 10µM
COc1ccc(N2CCN(C(=O)c3noc4c3CCCCC4)CC2)cc1	none
COc1ccc(C)cc1NC(=O)[C@H]1CCC[C@H]1NC(=O)c1cnc(C)cn1	none

Assay outcomes (PubChem)
